# Measurements as given in PubChem BioAssay AID1794835 (Parasite Biology Lab, Institute for Biomedicine and …, 2023).
# About 45 (2%) of roughly 2,500 compounds were called active. Cut-off read from the data, not from the text of the source: active = inhibition mostly above about 45% (no sharp cut-off); inactive = mostly below about 37%. The sample as a whole holds a higher share of actives than the screen did.
# Experiment: anti-Giardia activity of synthetic compounds – Compounds Australia Scaffold Library subset, 24/48 h, primary screen (AID 1794835);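 for inhibition: 0% = parasite counts in DMSO vehicle wells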
# Conditions: Giardia lamblia BRIS/91/HEPU/1279 trophozoite counts, imaging, at 10 µM
# [1] = measured here: growth inhibition at 24 h, stronger effect = higher value
compound,measurement,setting,value
COc1cc(OC)c(C2=CCN(C(=O)c3ccc(C)s3)CC2)c(OC)c1,inhibition,stronger effect = higher value,59.3% (active)
same,inhibition,[1],23.1%
COC(=O)c1ccc(C(=O)N2CCc3sccc3C2)s1,inhibition,,inactive
CC(=O)c1ccc(C(=O)N2CC=C(c3ccccc3)CC2)s1,inhibition,,inactive
CC(=O)N1c2ccc(S(=O)(=O)N3CCOCC3)cc2CC1C(=O)NCCN1CCOCC1 (configuration not stated),inhibition,,inactive
CCC(=O)Nc1nc2c(OC)cc(NS(=O)(=O)c3cc(Cl)ccc3OC)cc2s1,inhibition,,inactive
COc1cc(NS(=O)(=O)c2ccc(C)cc2)cc2sc(NC(=O)c3ccccc3)nc12,inhibition,stronger effect = higher value,50% (active)
same,inhibition,[1],23.6%
COc1ccc(NC(=O)c2cncc(NS(=O)(=O)c3ccc(C)cc3)c2)cc1,inhibition,,inactive
COc1ccc(-c2noc(C3CCOCC3)n2)c(OC)c1,inhibition,,inactive
Cc1ccc2nc(-c3ccc(C)c(NC(=O)c4cccnc4)c3)[nH]c2c1,inhibition,stronger effect = higher value,8.2% (inactive)
same,inhibition,[1],2.9%
Cc1cnn(CC(C)NCc2nc(-c3ccccn3)no2)c1 (configuration not stated),inhibition,stronger effect = higher value,19.9% (inactive)
Cc1ccc(-c2cc(C(=O)NCc3cn(C)nc3C)c3ccccc3n2)cc1C,outcome,,inactive
same,inhibition,[1],3%
COc1cccc(-n2nnc3c(=O)n(CC(=O)N4CCCC4)cnc32)c1,inhibition,,inactive
CCOC(=O)c1ccc(S(=O)(=O)N2CCN(C3CCOC3=O)CC2)o1 (configuration not stated),inhibition,,inactive
O=S(=O)(c1cc(-c2nc(-c3cccc(F)c3)no2)cs1)N1CCCCC1,inhibition,,inactive
CCN1CCN(c2ccc(-c3nc(-c4cccc(F)c4)no3)cn2)CC1,inhibition,stronger effect = higher value,48.2% (inactive)
same,inhibition,[1],31.4%
Cn1nccc1-c1cccc(-c2noc(-c3cccc(F)c3)n2)c1,inhibition,stronger effect = higher value,64.1% (active)
same,inhibition,[1],17.6%
O=c1[nH]c(CN2CCC(c3nc4ccccc4o3)CC2)nc2ccsc12,inhibition,,inactive
CC(C)c1ccc(Nc2ncccc2S(=O)(=O)N2CCCC2)cc1,inhibition,stronger effect = higher value,57.5% (active)
same,inhibition,[1],27%
CC(C)c1ccc(NC(=O)c2ccc(F)c(S(=O)(=O)N3CCN(c4ccccc4)CC3)c2)cc1,inhibition,,inactive
CCOC(=O)c1cccc(Nc2ncccc2S(N)(=O)=O)c1,inhibition,stronger effect = higher value,35.4% (inactive)
same,inhibition,[1],14.6%
CC(=O)Nc1nsc(N2CCCC(C(=O)NCc3ccccc3Cl)C2)n1 (configuration not stated),inhibition,stronger effect = higher value,5.9% (inactive)
same,inhibition,[1],4.9%
Cc1ccc2nc(-c3ccccc3)c(CN3CCN(C4CCS(=O)(=O)C4)CC3)n2c1 (configuration not stated),inhibition,,inactive
O=S1(=O)CCC(n2cc(-c3cnn(-c4ccccc4)c3)cn2)C1 (configuration not stated),inhibition,stronger effect = higher value,66.2% (active)
same,inhibition,[1],45.5%
O=C(c1cn2ccccc2n1)N1CCN(C2CCS(=O)(=O)C2)CC1 (configuration not stated),inhibition,,inactive
O=C(c1ccc(F)cc1)N1CCc2[nH]nc(C(=O)N3CCN(c4ccc(F)cc4)CC3)c2C1,inhibition,stronger effect = higher value,0.9% (inactive)
same,inhibition,[1],2.4%
O=C(c1ccc2c(=O)n3c(nc2c1)CCCC3)N1CC=C(c2ccccc2)CC1,inhibition,,inactive
COc1ccccc1-c1cc(C(=O)Nc2sc(Nc3ccccc3)nc2C(N)=O)[nH]n1,inhibition,stronger effect = higher value,11.1% (inactive)
same,inhibition,[1],11.2%
Cc1cccc(C)c1NC(=O)c1cc(-c2ccccc2)nc2c1cnn2Cc1cccnc1,inhibition,stronger effect = higher value,17.5% (inactive)
CN(C)CCn1cc(C(=O)c2cc(Cl)ccc2O)cc1-c1nc2ccccc2c(=O)[nH]1,inhibition,stronger effect = higher value,85.8% (active)
same,inhibition,[1],45%
CN(C)CCCN1C(=O)C(=O)C(=C(O)c2cc(Cl)ccc2O)C1c1ccco1 (configuration not stated),inhibition,stronger effect = higher value,14.6% (inactive)
Cn1cc(C(=O)c2ccccc2O)cc1-c1nc2ccccc2c(=O)[nH]1,inhibition,,inactive
Cc1noc(-c2nn(C)c3c2CN(S(=O)(=O)Cc2cccc(F)c2)CC3)n1,inhibition,stronger effect = higher value,14.3% (inactive)
O=C(CCc1ccc(Cl)cc1Cl)N1CCCC(c2ncn[nH]2)C1 (configuration not stated),inhibition,stronger effect = higher value,0.4% (inactive)
NC(=O)C1=C(Nc2ccccc2)c2ccccc2S1(=O)=O,inhibition,stronger effect = higher value,48.5% (active)
same,inhibition,[1],12.8%
CCCNC1=C(C(=O)Nc2ccc(F)cc2)S(=O)(=O)c2ccccc21,inhibition,stronger effect = higher value,46.5% (inactive)
same,inhibition,[1],21.9%
CN(C)c1nc(N(C)C)nc(N2CC(=O)N(c3ccc(Cl)c(Cl)c3)C2=N)n1,inhibition,stronger effect = higher value,16% (inactive)
same,inhibition,[1],9.5%
